Test results taken from PubChem BioAssay (NCI).
Compounds without any hit were thinned out: in the full panel of roughly 79,000, 15% have a hit. Active and inactive are the calls of the source. Cut-off read from the data, not from the text of the source: active = growth inhibition above about 70%; inactive = the rest.

Legend:
[1] = NCI Yeast Anticancer Drug Screen. Data for the rad52 strain (AID 147);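 note: 0% = growth of vehicle-treated control cultures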; conditions: S. cerevisiae rad52 mutant growth inhibition, active compounds read high
In short: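 The repair-mutant yeast strain was incubated with compounds, then growth was read and inhibition derived relative to vehicle.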

[2] = NCI Yeast Anticancer Drug Screen. Data for the wt1 strain (AID 149);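 note: 0% = growth of vehicle-treated wt1 cultures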; conditions: S. cerevisiae wt1 strain (SPY 50644) growth inhibition, active compounds read high
In short: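 wt1 strain grown with compound or vehicle; inhibition taken from the growth difference.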

[3] = NCI Yeast Anticancer Drug Screen. Data for the rad50EPP+ strain (AID 151);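 note: 0% = growth of vehicle-treated control cultures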; conditions: S. cerevisiae rad50 mutant strain, active compounds read high
In short: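 Vehicle-normalised growth inhibition; rad50EPP+ yeast strain, altered in DNA damage repair, compound-treated.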

[4] = NCI Yeast Anticancer Drug Screen. Data for the rad50 strain (AID 155);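 note: 0% = growth of vehicle-only cultures of the same strain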; conditions: S. cerevisiae rad50 strain growth inhibition, active compounds read high
In short: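 DNA repair mutant yeast, compound exposure, growth read-out; inhibition is taken relative to vehicle.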

[5] = NCI Yeast Anticancer Drug Screen. Data for the mec2-1 strain (AID 157); conditions: S. cerevisiae mec2-1 strain, active compounds read high
In short: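 Mutant yeast (mec2-1) grown with compound; growth inhibition relative to vehicle control reported.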

[6] = NCI Yeast Anticancer Drug Screen. Data for the rad14 strain (AID 159);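 note: 0% = growth of vehicle-treated control cultures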; conditions: S. cerevisiae rad14 strain growth inhibition, active compounds read high
In short: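 DNA repair-defective yeast, compound-exposed; % growth inhibition derived by comparison with vehicle-treated controls.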

[7] = NCI Yeast Anticancer Drug Screen. Data for the sgs1 mgt1 strain (AID 161);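 note: 0% = growth of cultures given vehicle only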; conditions: S. cerevisiae sgs1 mgt1 strain, active compounds read high
In short: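 Growth of a repair-deficient yeast mutant was monitored after compound treatment and expressed as inhibition relative to vehicle-treated cultures.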

[8] = NCI Yeast Anticancer Drug Screen. Data for the CLN2oe strain (AID 163);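 note: 0% = growth of vehicle-only control cultures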; conditions: S. cerevisiae CLN2oe strain, active compounds read high
In short: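 Compounds are applied to yeast harbouring a defined cell-cycle control change; reduced growth compared with vehicle-treated controls gives the value.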

[9] = NCI Yeast Anticancer Drug Screen. Data for the cln2 rad14 strain (AID 165);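 note: 0% = growth equal to vehicle treated cultures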; conditions: S. cerevisiae cln2 rad14 strain, active compounds read high
In short: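 Readout is yeast growth inhibition versus vehicle-treated controls, using a strain with cln2 and rad14 alterations exposed to compound.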

[10] = NCI Yeast Anticancer Drug Screen. Data for the bub3 strain (AID 167); conditions: S. cerevisiae bub3 mutant strain, active compounds read high
In short: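 In this screen, a yeast mutant lacking normal mitotic checkpoint function is challenged with compound. Relative growth versus vehicle gives the inhibition value.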

[11] = NCI Yeast Anticancer Drug Screen. Data for the wt2 strain (AID 169);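 note: 0% = growth of vehicle-treated yeast cultures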; conditions: S. cerevisiae wt2 strain growth inhibition, active compounds read high
In short: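 Against vehicle-treated controls, the growth of yeast exposed to each compound was compared, and the inhibition was recorded.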

[12] = NCI Yeast Anticancer Drug Screen. Data for the mlh1 strain (AID 171);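 note: 0% = growth of vehicle-treated control cultures of the same strain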; conditions: S. cerevisiae mlh1 strain growth inhibition, active compounds read high
In short: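 Measured: yeast growth. Reference: vehicle-treated controls. Organism: strain with a defined alteration affecting DNA damage repair or cell cycle control, treated with compound.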

[13] = NCI Yeast Anticancer Drug Screen. Data for the sgs1 strain (AID 173);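 note: 0% = growth of vehicle-only control cultures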; conditions: S. cerevisiae sgs1 mutant, active compounds read high
In short: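 Each compound was added to cultures of the altered yeast strain. Growth was recorded, and inhibition was derived by comparison with vehicle controls.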

[14] = NCI Yeast Anticancer Drug Screen. Data for the mlh1 rad18 strain (AID 175); conditions: S. cerevisiae mlh1 rad18 strain growth inhibition, active compounds read high
In short: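 Genetically defined yeast (DNA repair-deficient) exposed to compounds; growth inhibition determined relative to vehicle.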

[15] = NCI Yeast Anticancer Drug Screen. Data for the rad18 strain (AID 177); conditions: S. cerevisiae rad18 mutant growth inhibition, active compounds read high
In short: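 Vehicle-treated cultures served as the baseline for scoring compound-induced growth inhibition in DNA-repair-mutant yeast.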

[16] = at 5.0 µM (retest, dose inferred, filed as 0.5)
[17] = at 50.0 µM (retest, dose inferred, filed as 5.0)

Measured: growth inhibition

CC(=O)C1=C(C)O/C(=C/c2cccc(Cl)c2)C1=O
active: [1]; at 100.0 µM 99% | [3]; at 100.0 µM 88% | [4]; at 100.0 µM 96% | [5]; at 50.0 µM 71% | [5]; at 100.0 µM 96% | [8]; at 100.0 µM 98% | [10]; at 100.0 µM 91% | [11]; at 33.0 µM 71% | [11]; at 100.0 µM 91% | [12]; at 100.0 µM 75% | [13]; at 100.0 µM 95% | [14]; [17] 88% | [14]; at 50.0 µM 91.3% | [15]; at 100.0 µM 99%
inactive: [1]; at 1.2 µM 14% | [1]; at 3.7 µM 36% | [1]; at 11.0 µM 27% | [1]; at 33.0 µM 36% | [2]; at 1.2 µM -7% | [2]; at 3.7 µM 2% | [2]; at 11.0 µM 2% | [2]; at 33.0 µM -2% | [2]; at 100.0 µM 25% | [3]; at 1.2 µM 16% | [3]; at 3.7 µM 25% | [3]; at 11.0 µM 22% | [3]; at 33.0 µM 32% | [4]; at 1.2 µM -4% | [4]; at 3.7 µM 19% | [4]; [16] -1% | [4]; at 11.0 µM 21% | [4]; at 33.0 µM 18% | [4]; [17] 59% | [4]; at 50.0 µM 52.7% | [5]; at 1.2 µM -9% | [5]; at 3.7 µM 2% | [5]; [16] 2% | [5]; at 11.0 µM 0% | [5]; at 33.0 µM 7% | [5]; [17] 68% | [6]; at 1.2 µM 7% | [6]; at 3.7 µM 0% | [6]; at 11.0 µM 6% | [6]; at 33.0 µM 10% | [6]; at 100.0 µM 28% | [7]; [16] 10% | [7]; [17] 60% | [7]; at 50.0 µM 10.7% | [8]; at 1.2 µM 5% | [8]; at 3.7 µM 5% | [8]; at 11.0 µM 15% | [8]; at 33.0 µM 29% | [9]; [16] 6% | [9]; [17] 12% | [9]; at 50.0 µM -1.45% | [10]; at 1.2 µM 0% | [10]; at 3.7 µM 12% | [10]; [16] 5% | [10]; at 11.0 µM 18% | [10]; at 33.0 µM 26% | [10]; [17] 47% | [10]; at 50.0 µM -8% | [11]; at 1.2 µM -12% | [11]; at 3.7 µM 6% | [11]; at 11.0 µM 16% | [12]; at 1.2 µM -3% | [12]; at 3.7 µM -4% | [12]; at 11.0 µM 4% | [12]; at 33.0 µM 9% | [13]; at 1.2 µM 2% | [13]; at 3.7 µM 36% | [13]; at 11.0 µM 29% | [13]; at 33.0 µM 39% | [14]; [16] 9% | [15]; at 1.2 µM -7% | [15]; at 3.7 µM 16% | [15]; at 11.0 µM 13% | [15]; at 33.0 µM 28%
